Data as given in PubChem BioAssay (EPA / NIEHS).
Records with an inconclusive call do not appear. The source made the active and inactive calls. The calls were made as follows: active = hit-call score of the fitted dose curve at least 0.9, where 1 is the maximum; inconclusive = response in the unintended direction; inactive = score below 0.9.

Experiments:
[1] = molecular target: human Protein Tyrosine Phosphatase Receptor Type M (PTPRM), PTPRM (gene 5797) (UniProt P28827); assay: NVS_ENZ_hPTPRM: NovaScreen (NVS) Enzymatic Assay for human Protein Tyrosine Phosphatase Receptor Type M (PTPRM) (AID 2283215)
Method in brief: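 Cell-free recombinant PTPRM with fluorogenic substrate; product separated from substrate by electrophoretic mobility shift and read by fluorescence, 1.33 h after dosing. Primary screen single concentration (25 uM) in duplicate; actives retested in concentration series; loss of signal versus DMSO.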

[2] = molecular target: human Sirtuin 2 (SIRT2), SIRT2 (gene 22933) (UniProt Q8IXJ6); assay: NVS_ENZ_hSIRT2: NovaScreen (NVS) Enzymatic Assay for human Sirtuin 2 (SIRT2) (AID 2283217)
Description: NVS_ENZ_hSIRT2 is a biochemical, single-readout assay that uses extracted gene-proteins in a cell-free assay. Measurements were taken 1 hour after chemical dosing in a 384-well plate.NVS_ENZ_hSIRT2 is one of one assay component(s) measured or calculated from the NVS_ENZ_hSIRT2 assay. It is designed to make measurements of enzyme activity, a form of enzyme reporter, as detected with fluorescence intensity signals by Fluorescence and electrophoretic mobility shift technology.Data from the assay component NVS_ENZ_hSIRT2 was analyzed into 1 assay endpoint. This assay endpoint, NVS_ENZ_hSIRT2, was analyzed in the positive analysis fitting direction relative to DMSO as the negative control and baseline of activity. Using a type of enzyme reporter, loss-of-signal activity can be used to understand changes in the enzymatic activity as they relate to the gene SIRT2. Furthermore, this assay endpoint can be referred to as a primary readout, because this assay has produced multiple assay endpoints where this one serves a enzymatic activity function. To generalize the intended target to other relatable targets, this assay endpoint is annotated to the hydrolase intended target family, where the subfamily is protein deacetylase.
Binding assays used specific radioligands (tritiated, iodinated) with non-radioactive competitive displacement ligands in agonist or antagonist protocols (as indicated) and various reference compounds and inhibitors to titrate specific binding to receptors and transporters. Most enzyme assays (CYPs, kinases, phosphatases, proteases, HDACs) used recombinant protein and specific substrates (fluorescence mostly, some colorimetric and radioactive) and inhibitors, followed by a biochemical separation of substrate and product. All assays for the biochemical HTS were initially run in duplicate at a single concentration (10 uM for CYP450 assays and 25 uM for all others). Assay-chemical combinations meeting a pre-defined threshold (e.g., 30% inhibition and other criteria defined below) were then run in singleton concentration-response format with maximum concentration of 20 uM for CYPs and 50 uM for all others. Each assay was run with positive and negative controls, and concurrent controls on every plate. The follow-up (secondary) screen tested active chemical-pairs in concentration series, as well as a few additional assays not tested in the primary screen, some selected negative inactives, and several cases re-run in the concentration series for confirmatory purposes.

[3] = molecular target: human Sirtuin 1 (SIRT1), SIRT1 (gene 23411) (UniProt Q96EB6); assay: NVS_ENZ_hSIRT1: NovaScreen (NVS) Enzymatic Assay for human Sirtuin 1 (SIRT1) (AID 2283219)
Method in brief: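 Cell-free recombinant SIRT1 with a fluorescent substrate; substrate and product separated by electrophoretic mobility shift and read by fluorescence intensity, 1 h after dosing. Primary screen at 25 uM in duplicate; hits re-run in concentration-response up to 50 uM, relative to DMSO.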

[4] = molecular target: human Tyrosine Protein Kinase Receptor Tie-2 (Tie2), TEK (gene 7010) (UniProt Q02763); assay: NVS_ENZ_hTie2: NovaScreen (NVS) Enzymatic Assay for human Tyrosine Protein Kinase Receptor Tie-2 (Tie2) (AID 2283225)
Method in brief: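 Recombinant human Tie2 kinase activity was read cell-free by fluorescence with electrophoretic mobility shift, 1 hour after dosing. The screen used 25 uM in duplicate, then concentration-response up to 50 uM. Signal loss was scored against DMSO.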

[5] = molecular target: human Sirtuin 3 (SIRT3), SIRT3 (gene 23410) (UniProt Q9NTG7); assay: NVS_ENZ_hSIRT3: NovaScreen (NVS) Enzymatic Assay for human Sirtuin 3 (SIRT3) (AID 2283222)
Method in brief: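 Cell-free enzyme assay with recombinant protein and fluorescent substrate, product separated by electrophoretic mobility shift; read 1 hour after dosing. Screened in duplicate at 25 uM, then singleton concentration-response up to 50 uM; loss of signal versus DMSO.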

[6] = molecular target: human Raf-1 Proto-Oncogene, serine/threonine Kinase (RAF1), RAF1 (gene 5894) (UniProt P04049); assay: NVS_ENZ_hRAF1: NovaScreen (NVS) Enzymatic Assay for human Raf-1 Proto-Oncogene, serine/threonine Kinase (RAF1) (AID 2283216)
Method in brief: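 Cell-free recombinant kinase with specific fluorescent substrate, product separated by electrophoretic mobility shift; read 1 h after dosing. Primary screen at 25 uM in duplicate; hits then run in concentration-response up to 50 uM, fitted as loss of signal versus DMSO.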

[7] = molecular target: human SRC Proto-Oncogene, Non-receptor Tyrosine Kinase (SRC), SRC (gene 6714) (UniProt P12931); assay: NVS_ENZ_hSRC: NovaScreen (NVS) Enzymatic Assay for human SRC Proto-Oncogene, Non-receptor Tyrosine Kinase (SRC) (AID 2283223)
Method in brief: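 Cell-free kinase activity assay with fluorescent substrate, product separated by electrophoretic mobility shift, read 1 h after dosing. Duplicate single point at 25 uM, then concentration-response up to 50 uM; loss of signal versus DMSO.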

[8] = molecular target: human Tropomyosin Receptor Kinase A (TRKA), NTRK1 (gene 4914) (UniProt P04629); assay: NVS_ENZ_hTrkA: NovaScreen (NVS) Enzymatic Assay for human Tropomyosin Receptor Kinase A (TRKA) (AID 2283224)
Method in brief: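 Recombinant human TrkA activity read after 1 h by fluorescence with electrophoretic mobility shift separating substrate and product. Primary screen in duplicate at 25 uM; actives were rerun in concentration-response up to 50 uM. Loss of signal versus DMSO.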

[9] = molecular target: human Rho Associated Coiled-coil Containing Protein Kinase 1 (ROCK1), ROCK1 (gene 6093) (UniProt Q13464); assay: NVS_ENZ_hROCK1: NovaScreen (NVS) Enzymatic Assay for human Rho Associated Coiled-coil Containing Protein Kinase 1 (ROCK1) (AID 2283214)
Method in brief: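 Cell-free recombinant human ROCK1 activity assay; fluorescent substrate and product separated by electrophoretic mobility shift, read 1 h after dosing. Screened in duplicate at 25 uM; loss of signal versus DMSO baseline scored as inhibition.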

[10] = molecular target: human Vascular Endothelial Growth Factor Receptor 1 (VEGFR1), FLT1 (gene 2321) (UniProt P17948); assay: NVS_ENZ_hVEGFR1: NovaScreen (NVS) Enzymatic Assay for human Vascular Endothelial Growth Factor Receptor 1 (VEGFR1) (AID 2283226)
Method in brief: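 Cell-free assay of recombinant human VEGFR1 kinase with substrate, measured 1 h after dosing; fluorescence with electrophoretic mobility-shift separation of substrate and product, referenced to DMSO; primary screen at 25 uM in duplicate, actives then run in concentration series.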

Sequence of human Protein Tyrosine Phosphatase Receptor Type M (PTPRM), PTPRM (gene 5797) (P28827 whole entry, looked up): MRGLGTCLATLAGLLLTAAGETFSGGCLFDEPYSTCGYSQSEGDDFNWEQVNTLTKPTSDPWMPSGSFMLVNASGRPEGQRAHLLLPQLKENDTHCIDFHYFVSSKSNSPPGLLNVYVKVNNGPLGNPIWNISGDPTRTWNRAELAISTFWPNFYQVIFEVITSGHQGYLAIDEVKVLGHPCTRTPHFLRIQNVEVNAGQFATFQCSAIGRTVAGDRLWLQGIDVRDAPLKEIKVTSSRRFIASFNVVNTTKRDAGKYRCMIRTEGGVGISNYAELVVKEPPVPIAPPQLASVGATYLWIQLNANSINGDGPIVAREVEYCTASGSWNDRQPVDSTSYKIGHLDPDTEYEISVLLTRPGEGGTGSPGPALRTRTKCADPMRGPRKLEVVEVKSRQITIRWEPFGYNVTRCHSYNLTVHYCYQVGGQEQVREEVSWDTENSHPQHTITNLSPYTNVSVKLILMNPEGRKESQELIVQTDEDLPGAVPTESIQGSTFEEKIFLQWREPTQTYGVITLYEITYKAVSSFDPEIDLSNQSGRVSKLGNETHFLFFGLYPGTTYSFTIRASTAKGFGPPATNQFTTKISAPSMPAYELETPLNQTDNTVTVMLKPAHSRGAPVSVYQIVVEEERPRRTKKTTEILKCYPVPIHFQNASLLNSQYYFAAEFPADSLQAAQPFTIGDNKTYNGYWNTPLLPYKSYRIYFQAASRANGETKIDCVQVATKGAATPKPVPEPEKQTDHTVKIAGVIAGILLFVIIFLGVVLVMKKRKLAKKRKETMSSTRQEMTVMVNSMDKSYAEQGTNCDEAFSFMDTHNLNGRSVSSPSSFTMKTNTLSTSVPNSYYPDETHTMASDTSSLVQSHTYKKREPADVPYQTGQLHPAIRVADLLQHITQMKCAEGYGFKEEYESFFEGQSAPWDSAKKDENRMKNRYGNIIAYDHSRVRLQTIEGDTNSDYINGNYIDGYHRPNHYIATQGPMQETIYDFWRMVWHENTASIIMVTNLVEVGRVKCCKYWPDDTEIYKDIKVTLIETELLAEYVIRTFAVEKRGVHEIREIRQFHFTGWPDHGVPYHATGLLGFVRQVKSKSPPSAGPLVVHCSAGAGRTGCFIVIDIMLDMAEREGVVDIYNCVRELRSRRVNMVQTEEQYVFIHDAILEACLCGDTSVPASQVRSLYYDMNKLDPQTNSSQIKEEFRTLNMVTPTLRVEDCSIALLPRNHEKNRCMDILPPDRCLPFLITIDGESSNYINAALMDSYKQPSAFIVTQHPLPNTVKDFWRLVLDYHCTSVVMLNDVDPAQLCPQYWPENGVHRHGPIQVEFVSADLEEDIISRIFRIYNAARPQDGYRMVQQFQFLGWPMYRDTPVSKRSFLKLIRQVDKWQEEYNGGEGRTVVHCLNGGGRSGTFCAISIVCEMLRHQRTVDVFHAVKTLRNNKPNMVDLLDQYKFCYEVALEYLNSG
Sequence of human Sirtuin 3 (SIRT3), SIRT3 (gene 23410) (Q9NTG7 whole entry, looked up): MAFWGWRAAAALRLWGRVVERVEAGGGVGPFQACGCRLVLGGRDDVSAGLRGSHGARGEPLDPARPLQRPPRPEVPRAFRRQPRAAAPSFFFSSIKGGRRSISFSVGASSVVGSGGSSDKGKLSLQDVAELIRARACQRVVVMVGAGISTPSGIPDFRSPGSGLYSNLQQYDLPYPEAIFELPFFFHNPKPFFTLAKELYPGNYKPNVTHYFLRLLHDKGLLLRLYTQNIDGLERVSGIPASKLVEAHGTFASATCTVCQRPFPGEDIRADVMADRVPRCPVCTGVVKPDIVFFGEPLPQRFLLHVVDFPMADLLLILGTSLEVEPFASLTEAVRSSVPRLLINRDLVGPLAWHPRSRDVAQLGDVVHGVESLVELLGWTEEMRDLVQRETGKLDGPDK
Sequence of human Sirtuin 2 (SIRT2), SIRT2 (gene 22933) (Q8IXJ6 whole entry, looked up): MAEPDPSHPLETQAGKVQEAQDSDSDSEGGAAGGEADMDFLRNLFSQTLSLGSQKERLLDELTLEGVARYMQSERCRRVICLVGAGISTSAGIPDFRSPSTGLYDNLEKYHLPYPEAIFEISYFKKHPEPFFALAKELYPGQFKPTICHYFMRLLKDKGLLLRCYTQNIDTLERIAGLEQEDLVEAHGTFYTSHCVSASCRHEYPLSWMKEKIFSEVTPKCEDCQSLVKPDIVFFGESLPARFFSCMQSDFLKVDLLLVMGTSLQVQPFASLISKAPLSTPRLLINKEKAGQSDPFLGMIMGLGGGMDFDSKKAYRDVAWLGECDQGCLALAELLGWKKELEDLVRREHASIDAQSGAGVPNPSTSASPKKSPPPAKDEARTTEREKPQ
Sequence of human Tyrosine Protein Kinase Receptor Tie-2 (Tie2), TEK (gene 7010) (Q02763 whole entry, looked up): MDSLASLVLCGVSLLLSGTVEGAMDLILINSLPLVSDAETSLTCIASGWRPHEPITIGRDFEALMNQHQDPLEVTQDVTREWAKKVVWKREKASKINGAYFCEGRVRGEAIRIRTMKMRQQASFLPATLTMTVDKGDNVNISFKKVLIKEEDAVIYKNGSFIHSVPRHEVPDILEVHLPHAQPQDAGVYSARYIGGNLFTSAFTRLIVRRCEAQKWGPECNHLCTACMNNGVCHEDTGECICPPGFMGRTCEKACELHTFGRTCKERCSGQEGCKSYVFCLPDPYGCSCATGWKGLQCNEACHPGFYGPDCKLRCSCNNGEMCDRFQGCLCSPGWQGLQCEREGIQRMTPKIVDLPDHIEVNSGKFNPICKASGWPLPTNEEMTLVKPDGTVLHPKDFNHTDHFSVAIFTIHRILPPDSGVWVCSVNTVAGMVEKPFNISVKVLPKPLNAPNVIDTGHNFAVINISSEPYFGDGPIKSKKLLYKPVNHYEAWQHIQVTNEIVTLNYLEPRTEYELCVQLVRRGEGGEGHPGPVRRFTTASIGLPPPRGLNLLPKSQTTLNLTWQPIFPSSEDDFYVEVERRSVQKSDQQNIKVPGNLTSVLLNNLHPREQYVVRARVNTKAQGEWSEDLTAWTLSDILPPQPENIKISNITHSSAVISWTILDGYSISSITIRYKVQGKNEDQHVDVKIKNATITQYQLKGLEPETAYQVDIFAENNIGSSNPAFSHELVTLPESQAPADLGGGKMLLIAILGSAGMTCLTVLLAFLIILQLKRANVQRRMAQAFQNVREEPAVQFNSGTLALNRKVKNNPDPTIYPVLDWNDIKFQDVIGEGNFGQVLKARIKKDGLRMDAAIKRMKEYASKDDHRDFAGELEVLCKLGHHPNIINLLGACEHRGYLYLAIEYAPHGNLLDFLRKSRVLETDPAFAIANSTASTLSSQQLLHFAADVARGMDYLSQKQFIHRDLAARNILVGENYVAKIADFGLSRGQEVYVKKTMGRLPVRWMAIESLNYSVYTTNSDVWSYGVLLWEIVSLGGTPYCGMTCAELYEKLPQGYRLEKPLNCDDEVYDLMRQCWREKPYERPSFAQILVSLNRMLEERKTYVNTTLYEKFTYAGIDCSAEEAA
Sequence of human Tropomyosin Receptor Kinase A (TRKA), NTRK1 (gene 4914) (P04629 whole entry, looked up): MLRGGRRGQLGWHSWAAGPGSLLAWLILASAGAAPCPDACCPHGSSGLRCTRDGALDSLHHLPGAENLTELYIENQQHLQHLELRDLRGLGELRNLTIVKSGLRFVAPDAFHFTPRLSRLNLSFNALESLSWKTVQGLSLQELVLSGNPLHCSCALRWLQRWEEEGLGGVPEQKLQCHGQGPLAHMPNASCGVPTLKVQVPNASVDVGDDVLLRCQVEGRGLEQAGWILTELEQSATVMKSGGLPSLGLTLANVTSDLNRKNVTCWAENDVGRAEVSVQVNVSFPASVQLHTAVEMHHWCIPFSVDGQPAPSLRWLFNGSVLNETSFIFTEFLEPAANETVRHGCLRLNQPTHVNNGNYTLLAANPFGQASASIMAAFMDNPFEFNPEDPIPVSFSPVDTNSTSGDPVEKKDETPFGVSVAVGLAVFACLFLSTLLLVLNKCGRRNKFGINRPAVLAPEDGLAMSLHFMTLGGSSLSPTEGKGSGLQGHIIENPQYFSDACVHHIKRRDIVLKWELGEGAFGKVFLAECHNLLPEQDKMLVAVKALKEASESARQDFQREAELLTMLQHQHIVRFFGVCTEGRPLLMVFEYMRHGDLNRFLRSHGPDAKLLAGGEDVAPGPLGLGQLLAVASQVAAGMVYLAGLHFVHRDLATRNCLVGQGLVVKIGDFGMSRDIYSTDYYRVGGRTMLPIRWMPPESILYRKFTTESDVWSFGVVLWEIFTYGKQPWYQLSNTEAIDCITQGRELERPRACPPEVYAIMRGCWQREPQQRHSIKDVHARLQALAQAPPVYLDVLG
Sequence of human Raf-1 Proto-Oncogene, serine/threonine Kinase (RAF1), RAF1 (gene 5894) (P04049 whole entry, looked up): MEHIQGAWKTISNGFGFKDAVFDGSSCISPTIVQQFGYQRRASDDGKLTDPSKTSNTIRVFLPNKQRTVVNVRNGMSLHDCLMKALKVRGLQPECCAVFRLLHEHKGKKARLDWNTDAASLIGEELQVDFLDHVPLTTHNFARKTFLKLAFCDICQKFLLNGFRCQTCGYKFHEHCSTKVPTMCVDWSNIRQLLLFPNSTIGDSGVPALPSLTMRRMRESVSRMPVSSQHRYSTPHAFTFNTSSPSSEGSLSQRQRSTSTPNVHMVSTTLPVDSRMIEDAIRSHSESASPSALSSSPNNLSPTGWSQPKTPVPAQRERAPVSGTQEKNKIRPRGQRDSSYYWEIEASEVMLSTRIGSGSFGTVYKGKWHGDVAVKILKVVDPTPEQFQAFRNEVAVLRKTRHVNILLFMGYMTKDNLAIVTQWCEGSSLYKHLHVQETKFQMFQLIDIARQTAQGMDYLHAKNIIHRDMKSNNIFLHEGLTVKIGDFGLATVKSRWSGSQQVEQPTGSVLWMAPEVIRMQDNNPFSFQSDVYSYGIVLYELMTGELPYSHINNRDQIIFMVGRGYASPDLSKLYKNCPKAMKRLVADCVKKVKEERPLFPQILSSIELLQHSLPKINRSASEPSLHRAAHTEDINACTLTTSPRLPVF

For `O=S(=O)(O)C(F)(F)C(F)(F)C(F)(F)C(F)(F)C(F)(F)C(F)(F)F`, the outcome [1] was “inactive”, the AC50 [2] was 11.4 µM (active) and the outcome [3] was “inactive”. The outcome [4] was “inactive”.
With `Cc1cc2c3c(c1)C(c1ccccc1)=N[C@@H](NC(=O)c1ccncc1)C(=O)N3CC2` the outcome [1] was “inactive”, the outcome [2] was “inactive” and the outcome [5] was “inactive”. The outcome [4] was “inactive”.
With `CCCCCCOC(=O)c1ccccc1C(=O)OCCCCCC` the outcome [2] was “inactive”.
With `Oc1ccc(C(c2ccc(O)cc2)(C(F)(F)F)C(F)(F)F)cc1` the outcome [6] was “inactive”, the AC50 [2] was 25 µM (active) and the AC50 [3] was 38.7 µM (active). For the same molecule, the AC50 [5] was 42.9 µM (active) and the AC50 [4] was 36.3 µM (active).
`CC1=C2C[C@H]3[C@@H](CC=C4C[C@@H](O)CC[C@@]43C)[C@@H]2CC[C@]12O[C@@H]1C[C@H](C)CN[C@H]1[C@H]2C` was tested, and the outcome [7] was “inactive”, the outcome [8] was “inactive” and the outcome [4] was “inactive”.
In the case of `CCCN(CCC)N=O`, the outcome [5] is reported as “inactive”, the outcome [8] is reported as “inactive” and the outcome [4] is reported as “inactive”.
In the case of `O=C(O)C(F)(F)C(F)(F)C(F)(F)C(F)(F)C(F)(F)F`, the outcome [6] is reported as “inactive”.
For `CC#Cc1cc(C)nc(Nc2ccccc2)n1`, the outcome [9] was “inactive”.
In the case of `c1cc2ccc3cccc4ccc(c1)c2c34`, the outcome [3] is reported as “inactive” and the outcome [5] is reported as “inactive”.
With `Cc1cccc([N+](=O)[O-])c1` the outcome [6] was “inactive” and the outcome [2] was “inactive”.
For `CC(C)C(=O)OCC(C)(C)C(OC(=O)C(C)C)C(C)C` (configuration not stated), the outcome [1] was “inactive”, the outcome [6] was “inactive” and the outcome [10] was “inactive”.
`Clc1ccc(C(c2ccccc2Cl)C(Cl)(Cl)Cl)cc1` (configuration not stated) was tested, and the outcome [4] was “inactive”.
`ClC1=C(Cl)[C@]2(Cl)[C@@H]3[C@@H]4C[C@@H]([C@H]5O[C@@H]45)[C@@H]3[C@@]1(Cl)C2(Cl)Cl` was tested, and the outcome [10] was “inactive”.
With `O=C(O)C(F)(F)C(F)(F)C(F)(F)C(F)(F)C(F)(F)C(F)(F)C(F)(F)C(F)(F)F` the outcome [1] was “inactive”, the outcome [6] was “inactive” and the outcome [3] was “inactive”. For the same molecule, the outcome [8] was “inactive”, the AC50 [4] was 6.63 µM (active) and the outcome [10] was “inactive”.
